For test [1], the target named is Cellular tumor antigen p53 (Homo sapiens) (UniProt P04637). Kind of test: Primary qHTS for small molecule compounds that upregulate eGFP-tagged delta133p53alpha (in N-terminal) cells. (AID 2060322). Further: nearly all actives have a fitted effect of over 75% in size.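 On activation: cells pre-induced with doxycycline then dosed without doxycycline; series mostly up to about 56 µM; 0% = DMSO vehicle and 100% = reference activator.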 Particulars: NCI-H358 eGFP-delta133p53alpha fluorescence, 24 h; activation: active compounds read high. A digest of the protocol: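 NCI-H358 cells pre-induced 24 h with 10 ng/ml doxycycline for eGFP-delta133p53alpha, plated dox-free and exposed 24 h at 37C to titrated compounds. Fixed, Hoechst-stained; gated GFP peak intensity by laser scanning cytometry, normalized to DMSO (0%) and 57.5 uM 5-azacytidine (100%).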
Chain of Cellular tumor antigen p53 (Homo sapiens) (P04637 whole entry, looked up): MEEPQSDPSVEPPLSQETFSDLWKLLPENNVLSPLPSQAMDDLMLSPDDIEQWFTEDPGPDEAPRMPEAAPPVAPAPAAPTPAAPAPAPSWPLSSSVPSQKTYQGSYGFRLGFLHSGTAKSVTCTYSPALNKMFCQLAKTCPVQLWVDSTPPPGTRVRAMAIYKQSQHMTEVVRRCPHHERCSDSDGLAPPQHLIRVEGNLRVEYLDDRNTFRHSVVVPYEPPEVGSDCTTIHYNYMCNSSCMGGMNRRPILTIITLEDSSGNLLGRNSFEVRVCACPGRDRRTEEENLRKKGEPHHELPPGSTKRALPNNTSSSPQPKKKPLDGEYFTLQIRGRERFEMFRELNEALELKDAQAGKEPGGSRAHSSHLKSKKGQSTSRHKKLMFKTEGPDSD

Test [2] can be described thus: BET inhibitor-based combinations targeting novel dependencies in MECOM-rearranged (r) AML: SET-2 cell line (AID 2202231). Further: nearly all actives have a fitted effect of over 35% in size.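 On viability: plate controls were DMSO treated cells for no effect and wells without cells for full effect.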 The note with it: SET-2 AML cells viability, CellTiter-Glo luminescence, 48 h; viability: active compounds read low, concentration not given here. A digest of the protocol:
(§1)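 500 cells/well; 11-pt dose curve; 48 h, standard incubator; CellTiter-Glo luminescence after 15 min RT; DMSO/empty-well normalization; AUC plus Z-AUC (mean-centered within each line).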
(In general: Cellular ATP, detected with luciferase, serves as a proxy for viable cell number.)

Test [3] in a line: BET inhibitor-based combinations targeting novel dependencies in MECOM-rearranged (r) AML: OCI-AML3 cell line (AID 2202232). Further: nearly all actives have a fitted effect of over 35% in size. The note with it: Potency: OCI-AML3 viability. An outline of the steps: as §1
Test [4] in a line: BET inhibitor-based combinations targeting novel dependencies in MECOM-rearranged (r) AML: MV-4-11 cell line (AID 2202233). Further: nearly all actives have a fitted effect of over 45% in size. A digest of the protocol: (§2)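 Cells were plated at 500 per well and exposed to each drug across an 11-point dose range for 48 hr at standard incubator conditions. Viability was read by CellTiter-Glo luminescence, and activity was expressed as AUC and per-cell-line Z-transformed AUC.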

Test [5] is described as follows: BET inhibitor-based combinations targeting novel dependencies in MECOM-rearranged (r) AML: HNT-34 cell line (AID 2202234). Further: nearly all actives have a fitted effect of over 35% in size. An outline of the steps: as §2
A short description of test [6]: BET inhibitor-based combinations targeting novel dependencies in MECOM-rearranged (r) AML: UCSD-AML1 cell line (AID 2202235). Further: nearly all actives have a fitted effect of over 40% in size. A digest of the protocol:
as §2

A short description of test [7]: BET inhibitor-based combinations targeting novel dependencies in MECOM-rearranged (r) AML: AML-191 cell line (AID 2202236; further: nearly all actives have a fitted effect of over 35% in size). An outline of the steps: as §1
Test [8] in a line: BET inhibitor-based combinations targeting novel dependencies in MECOM-rearranged (r) AML: AML-194 cell line (AID 2202237; further: nearly all actives have a fitted effect of over 40% in size). A digest of the protocol:
as §1

“And” between values parts separate entries of the source, which are not always exact repeats. Identical values can stand only once. Results filed as inconclusive are left out. Unmarked numbers belong to inactive results. The source made the active and inactive calls. The call rests on the fitted dose curve; in most records, active means well fitted curve in the direction sought with a large enough effect; inconclusive means small, poorly fitted or top-dose-only effect, or another doubt; inactive means no such curve, though single readings can be large; an effect the other way counts as inactive or inconclusive.
Potency means the concentration at half of the fitted maximal effect.

Turning to `COc1ccc(CCN(C)CCCOc2ccc(S(=O)(=O)c3[nH]c4ccccc4c3C(C)C)cc2)cc1OC`, the activation in test [1] is -2.61%. Also, the Potency was 26300 nM (active) in test [2]; 16600 nM (active) in test [3]; 11800 nM (active) in test [4]; 18600 nM (active) in test [5]; 14800 nM (active) in test [6]; 18600 nM (active) in test [7]. Also, in test [8], the Potency was 14800 nM (active).

With `O=NN(CCCl)C(=O)NC1CCCCC1`, the activation in test [1] is -3.35% and 3.74%. In addition, the viability (as a rule, a read-out of living cells in per cent, often relative to untreated cells) in test [2] was 112%. The Potency entry in test [3], in test [4], in test [5], in test [6], in test [7] and in test [8] was “inactive” each time.

Regarding `Cc1c(CCOc2ccc(C(=O)O)cc2)c2cc(Cl)ccc2n1C(c1ccccc1)c1ccccc1`, the activation in test [1] was -25%. Moreover, the viability in test [2] is 114%. Moreover, the Potency entry in test [3], in test [4], in test [5], in test [6], in test [7] and in test [8] was “inactive” throughout.

On to `O=c1oc2c(O)c(O)cc3c(=O)oc4c(O)c(O)cc1c4c23`, for which, in test [1], the activation is -6.69% and -19.7%. The viability in test [2] was 113%. The Potency entry in test [3], in test [4], in test [5], in test [6], in test [7] and in test [8] was “inactive” in each case.

Consider `CN(CCOc1ccc(CC2SC(=O)NC2=O)cc1)c1ccccn1` (stereo not given), for which the activation in test [1] is 6.69% and 5.38%. In test [2], the viability was 102%. Besides, the Potency entry in test [3], in test [4], in test [5], in test [6], in test [7] and in test [8] was “inactive” each time.

Turning to `C[C@H]1COc2c(N3CCN(C)CC3)c(F)cc3c(=O)c(C(=O)O)cn1c23`, the activation in test [1] is -12.8%. For the same compound, the viability in test [2] is 108%. Besides, the Potency result in test [3], in test [4], in test [5], in test [6], in test [7] and in test [8] was “inactive” throughout.

Take `CCOC(=O)C1=C[C@@H](OC(CC)CC)[C@H](NC(C)=O)[C@@H](N)C1`: the activation in test [1] is -8.89%. Also, the viability in test [2] was 112%. The Potency result in test [3], in test [4], in test [5], in test [6], in test [7] and in test [8] was “inactive” each time.

`COC1CCC(N(C(=O)C2CCC(C)CC2)c2cc(C3=CCCCC3)sc2C(=O)O)CC1` (stereo not given): the activation in test [1] was -11.2%. Moreover, the viability in test [2] was 113%. The Potency entry in test [3], in test [4], in test [5], in test [6], in test [7] and in test [8] was “inactive” each time.

Take `O=C(NCCO[N+](=O)[O-])c1cccnc1`: the activation in test [1] is -0.853% and 0.837%. Also, in test [2], the viability was 114%. The Potency entry in test [3], in test [5], in test [6], in test [7] and in test [8] was “inactive” each time. The Potency in test [4] is 4680 nM (active).

With `CN[C@H]1CCc2cc(OC)c(OC)c(OC)c2-c2ccc(OC)c(=O)cc21`, the activation in test [1] was 7.86%. The Potency in test [2] is 186 nM (active); in test [3], 93.4 nM (active); in test [4] it was 105 nM (active); in test [5], 83.3 nM (active); in test [6], 105 nM (active); in test [7] it was 105 nM (active). In addition, the Potency in test [8] was 105 nM (active).

On to `O=c1[nH]c(=O)n(C2CCCO2)cc1F` (stereo not given), for which the activation in test [1] is -1.88%. In test [2], the viability was 111%. In addition, the Potency result in test [3], in test [5], in test [6], in test [7] and in test [8] was “inactive” in each case. Further, the Potency in test [4] was 20900 nM (active).

Regarding `CC(=O)SCC(Cc1ccccc1)C(=O)NCC(=O)OCc1ccccc1` (stereo not given), the activation in test [1] is 16.6%. Moreover, in test [2], the viability is 105%. Moreover, the Potency result in test [3], in test [4], in test [5], in test [6], in test [7] and in test [8] was “inactive” in each case.

With `CNNCc1ccc(C(=O)NC(C)C)cc1`, in test [1], the activation was -0.837%. In addition, the viability in test [2] is 112%. For the same compound, the Potency entry in test [3], in test [4], in test [5], in test [6], in test [7] and in test [8] was “inactive” in each case.

`CC(C)[C@H](CO)Nc1nc(Nc2cccc(Cl)c2)c2ncn(C(C)C)c2n1`: the Potency is 24300 nM (active) in test [1]; 16600 nM (active) in test [2]; 18600 nM (active) in test [3]; 3720 nM (active) in test [4]; 16600 nM (active) in test [5]; 26300 nM (active) in test [6]. Moreover, the Potency is 14800 nM (active) in test [7] and 16600 nM (active) in test [8].

On to `O=C(O)CSCC(=O)NC1CCSC1=O` (stereo not given), for which, in test [1], the activation was -13.1% and -8.37%. In addition, in test [2], the viability is 95.2%. In addition, the Potency entry in test [3], in test [4], in test [5], in test [6], in test [7] and in test [8] was “inactive” in each case.

`NC(=O)Nc1cc(-c2ccc(CN3CCOCC3)cc2)sc1C(N)=O`: the activation in test [1] was 3%. Besides, the Potency is 10500 nM (active) in test [2]; 934 nM (active) in test [3]; 332 nM (active) in test [4]; 1180 nM (active) in test [5]; 1320 nM (active) in test [6]; 2630 nM (active) in test [7]. Besides, the Potency in test [8] is 742 nM (active).

Turning to `NNC(=O)c1ccncc1`, the activation in test [1] is -11.9% and -4.14%. The viability in test [2] is 110%. The Potency result in test [3], in test [4], in test [5], in test [6], in test [7] and in test [8] was “inactive” throughout.

On to `CC1(C)Cc2c(sc(NC(=S)NC(=O)c3ccccc3)c2C(=O)O)CO1`, for which the activation in test [1] was -34.5%. The viability in test [2] was 110%. For the same compound, the Potency entry in test [3], in test [4], in test [5], in test [6], in test [7] and in test [8] was “inactive” in each case.

As to `O=C(O)c1ccc2cc(-c3ccc(O)c(C45CC6CC(CC(C6)C4)C5)c3)ccc2c1`, the activation in test [1] is -20.4%. For the same compound, the Potency in test [2] is 590 nM (active); in test [3], 525 nM (active); in test [4] it was 934 nM (active); in test [5], 1050 nM (active); in test [6], 934 nM (active); in test [7], 934 nM (active). In addition, in test [8], the Potency was 1050 nM (active).

On to `CN(C)CCc1c[nH]c2ccc(CS(=O)(=O)N3CCCC3)cc12`, for which, in test [1], the activation was -5.58%. Also, in test [2], the viability is 115%. Also, the Potency entry in test [3], in test [4], in test [5], in test [6], in test [7] and in test [8] was “inactive” each time.

For `Cc1ccc(S(=O)(=O)OCC(=O)Nc2ccc(C(=O)O)c(O)c2)cc1`, the activation in test [1] is 22.5%. In addition, the viability in test [2] was 117%. Also, the Potency entry in test [3], in test [4], in test [5], in test [6], in test [7] and in test [8] was “inactive” each time.

Turning to `CN1CC[C@@H](c2c(O)cc(O)c3c(=O)cc(-c4ccccc4Cl)oc23)[C@@H](O)C1`, the Potency in test [1] was 217 nM (active); in test [2] it was 525 nM (active); in test [3] it was 263 nM (active); in test [4], 468 nM (active); in test [5], 468 nM (active); in test [6], 417 nM (active). Further, the Potency is 372 nM (active) in test [7] and 417 nM (active) in test [8].

Consider `CNC[C@H](O)[C@@H](O)[C@H](O)[C@H](O)CO`, for which the activation in test [1] is -10%. In test [2], the viability is 121%. Also, the Potency entry in test [3], in test [4], in test [5], in test [6], in test [7] and in test [8] was “inactive” each time.

In the case of `Nc1ncnc2ccccc12`, the activation in test [1] is 22.8%. For the same compound, the viability in test [2] was 115%. For the same compound, the Potency result in test [3], in test [4], in test [5], in test [6], in test [7] and in test [8] was “inactive” in each case.

`CC1(C)CCC2=C(O1)c1ccccc1C(=O)C2=O`: the activation in test [1] is -0.948%. Moreover, the Potency in test [2] was 18600 nM (active); in test [3], 18600 nM (active); in test [4], 18600 nM (active); in test [5], 16600 nM (active); in test [6] it was 9340 nM (active); in test [7] it was 7420 nM (active). For the same compound, in test [8], the Potency was 26300 nM (active).

Values taken from PubChem BioAssay (NCATS).
